The list is not random: actives were taken first. Their share in the collection is about 4.8%.
USP1-UAF1 inh: USP1/UAF1 (human) deubiquitinase inhibition; O94782; recombinant USP1/UAF1, Ub-Rhodamine cleavage fluorescence; Potency, µM (series often up to 57.1 µM), for the others: at the highest dose activity change, negative = inhibition, actives largely listed as inhibitors; 390,000 compounds, 0.23% hits; further: potency means the concentration at half of the fitted maximal effect; on the % scale 0 is the no-effect control and ±100 the full control effect; nearly all actives have a fitted effect of over 60% in size
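Step one: compound is pinned into 1nM USP1/UAF1 in HEPES pH 7.8 buffer with TCEP. Step two: 15 min room-temperature incubation. Step three: Ub-Rho (150nM final) starts cleavage, tracked by fluorescence over six one-minute reads.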
S2 tox: reduces viability in counter-screen for ATXN expression inhibitors; Potency, µM (titrated, usually from 56.7 µM), usual class: cytotoxic; AID 651635; S2 cells (HEK-293 line with an ATXN2-luciferase reporter) viability, CellTiter-Fluor protease fluorescence, 24 h; 400,000 compounds, 0.49% hits; further: potency means the concentration at half of the fitted maximal effect; nearly all actives have a fitted effect of over 40% in size
IL-1B inflam inh: inflammasome signaling inhibition, IL-1 beta readout; THP-1 LPS/ATP IL-1B secretion, AlphaLISA, 16 h; active compounds read low; activity change, % at 57.5 µM; 360,000 compounds, 4.7% hits; AID 743279; in the data active means activity change below about -50%; inconclusive means mostly about -30% to -49%; further: on the % scale 0 is the no-effect control and ±100 the full control effect
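THP-1 cells pretreated 1 hr with compounds (up to 57.5 uM final), then stimulated with LPS (250 ng/mL final) plus ATP (1.25 mM final); secreted IL-1B measured by AlphaLISA after 16 hr, decreased signal indicating inhibition.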
ATXN2 expr inh: ATXN2 expression inhibition | HEK-293 ATXN2-luciferase reporter, luminescence, 24 h | Potency, µM (top dose mostly 57 µM), for the others: at the top dose activity change, negative = inhibition, usual class: inhibitors | 360,000 compounds, 0.72% hits; further: potency means the concentration at half of the fitted maximal effect; on the % scale 0 is the no-effect control and ±100 the full control effect; nearly all actives have a fitted effect of over 55% in size
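qHTS (up to 57 uM final) was run with 24 h compound exposure of reporter cells at 37 °C. Each well was multiplexed: SteadyGlo luminescence measured ATXN2-luciferase expression after a fluorogenic Gly-Phe-AFC viability readout (25 uM final).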
USP2a block: blocks human ubiquitin-specific protease USP2a. USP2 core, Ub-CHOP2 coupled fluorogenic reporter, 485/531. Potency, µM (doses to about 38.3 µM), for the others: at the highest dose activity change, negative = inhibition, actives largely listed as inhibitors. 330,000 compounds, 0.01% hits;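 further: potency means the concentration at half of the fitted maximal effect; plate controls were DMSO wells for no effect and full inhibition by NEM control for full effect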
Target sequence (O75604 whole entry, looked up): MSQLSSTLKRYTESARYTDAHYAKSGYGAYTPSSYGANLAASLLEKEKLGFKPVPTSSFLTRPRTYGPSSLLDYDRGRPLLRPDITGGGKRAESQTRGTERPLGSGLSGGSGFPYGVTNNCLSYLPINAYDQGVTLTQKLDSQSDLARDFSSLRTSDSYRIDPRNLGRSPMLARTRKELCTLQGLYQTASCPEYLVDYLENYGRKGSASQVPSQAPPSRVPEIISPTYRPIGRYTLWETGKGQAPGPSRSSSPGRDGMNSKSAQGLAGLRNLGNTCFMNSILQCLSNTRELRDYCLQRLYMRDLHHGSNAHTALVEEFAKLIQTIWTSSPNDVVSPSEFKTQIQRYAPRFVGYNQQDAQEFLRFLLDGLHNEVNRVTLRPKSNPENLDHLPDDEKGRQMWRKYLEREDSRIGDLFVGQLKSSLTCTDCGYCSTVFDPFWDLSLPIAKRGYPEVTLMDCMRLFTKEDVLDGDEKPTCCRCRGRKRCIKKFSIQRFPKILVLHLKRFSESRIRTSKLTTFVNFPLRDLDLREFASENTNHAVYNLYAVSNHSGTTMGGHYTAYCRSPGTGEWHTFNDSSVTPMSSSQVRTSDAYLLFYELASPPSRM
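USP2 core (10nM final) preincubated 30min RT with compound in 20mM Tris-HCl pH 8.0, 2mM CaCl2, 2mM beta-mercaptoethanol, 0.05% CHAPS; 25nM Ub-CHOP2 plus 25nM reporter substrate added, fluorescence (Ex485/Em531) read after 60min.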
Starred values were filed as active, the others as inactive; i = inactive; ? = inconclusive; / = no result given; ! = not active in a repeat; [ ] = another dose, or the depositor's remark. Unless noted, the call rests on the fitted dose curve; in most records, active means well fitted curve in the direction sought with a large enough effect; inconclusive means small, poorly fitted or top-dose-only effect, or another doubt; inactive means no such curve, though single readings can be large; an effect the other way counts as inactive or inconclusive.

SMILES	USP1-UAF1 inh	S2 tox	IL-1B inflam inh	ATXN2 expr inh	USP2a block
S=C1Cc2ccccc2N1	28µM*	5.6µM*	-101*	6.3µM*	2%
Cc1ccc2[nH]c(C(=O)N3CCc4c(cnc(C)c4CNC(=O)c4ccccc4F)C3)cc2c1	/	i	/	/	/
CCOC(=O)C1(C)CCN1C(=O)c1c(F)cccc1F (centres undefined)	/	i	7	8%	/
CC(C)c1nc(SCC(=O)c2ccc(F)cc2)c2ccccc2n1	-4%	?	-57*	-10%	-7%
CCOc1ccc(N(CC(=O)NC2CCCC2)C(=O)CSc2nnc(COc3ccccc3)o2)cc1	-5%	i	-55*	2%	6%
CCn1c(-c2ccccc2F)nc2cc(NC(C)=O)cc(C(=O)N(C)Cc3cn(C)nc3C)c21	/	i	/	/	/
CCCOc1ccc(/C=N/Nc2ccccc2[N+](=O)[O-])c(O)c1	-16%	?	-8	?	2%
COc1ccc([C@H]2C[C@H](n3cc(-c4ccc(F)cc4)nn3)[C@@H](O)CN2C(=O)C2CCCCC2)cc1	-13%	?	-7	-34%	/
CCO[C@@H]1OC(C(=O)N2CCN(Cc3ccc4c(c3)OCO4)CC2)=C[C@H](C2CCCCC2)[C@H]1CCCO	-13%	18µM*	-60*	?	-5%
O=c1[nH]c(=O)n(Cc2ccco2)c2c1C(C(F)(F)F)(C(F)(F)F)N=C(c1ccc(F)cc1)N2	-16%	?	-68*	?	7%
Cc1cc2ccccn2c1C(=O)c1ccc([N+](=O)[O-])o1	-23%	?	-99*	?	-2%
COC(=O)CNC(=O)COC(=O)/C=C/c1ccc2ccccc2n1	-15%	i	-103*	18%	1%
COc1ccc(CCNC(=O)CSc2nc3scc(-c4ccccc4)c3c(=O)[nH]2)cc1	-12%	i	21	-16%	-8%
Cc1cccc(Nc2nnc(-c3ccc(N4CCOCC4)c([N+](=O)[O-])c3)c3ccccc23)c1	-20%	?	-62*	?	-11%
NC(=O)CN1C(=O)C(O)(CC(=O)/C=C\c2ccc3c(c2)OCO3)c2ccccc21 (centres undefined)	-17%	i	-88*	8%	0%
c1ccc(-c2cnn3c(-c4ccccc4)c(-c4ccccc4)nc3n2)cc1	1.4µM*	/	17	12%	?
CCOC(=O)c1c(-c2ccc(OC)c(OC)c2)csc1NC(=O)C1CCCO1 (centres undefined)	-18%	i	-67*	-31%	-8%
COC(=O)c1cccnc1	/	i	/	6%	/
Cc1ccc(SC2=C(Sc3ccc(C)cc3)C(=O)c3ccccc3C2=O)cc1	?	/	-74*	?	4%
CN(c1nccc(=O)[nH]1)C1CCN(c2nc3ccccc3n2Cc2ccc(F)cc2)CC1	/	i	/	2%	/
Cc1ccc2nc(N(Cc3cccnc3)C(=O)c3ccco3)sc2c1	-23%	/	/	/	/
COc1ccc(OC)c(-c2ccnc(-n3ncc(C(=O)N(C)CCc4ccccn4)c3C)n2)c1	/	i	/	/	/
CCCCC[C@H](C)N1C[C@H](COCc2ccccc2)Oc2cc(N3CC[C@@H](N(C)C)C3)ccc2S1(=O)=O	/	28µM*	-64*	?	/
CC1CCCN(CCCNC(=O)c2ccc3c(c2)N(Cc2ccccc2F)C(=O)c2ccccc2S3(=O)=O)C1 (centres undefined)	-20%	?	-65*	?	3%
Cc1ccc(C)c(N(C(=O)c2nsc(Cl)c2Cl)C(C(=O)NC2CCCC2)c2ccc(O)cc2)c1 (centres undefined)	-3%	i	-71*	?	2%
SMILES	USP1-UAF1 inh	S2 tox	IL-1B inflam inh	ATXN2 expr inh	USP2a block
CC1(C)S[C@@H]2[C@H](NC(=O)C(N)c3ccccc3)C(=O)N2[C@H]1C(=O)OC1OC(=O)c2ccccc21 (some centres undefined)	/	i	/	/	/
CC1CCN(C(=O)C2CCN(S(=O)(=O)c3cc(Cl)ccc3Cl)CC2)CC1	-19%	i	-66*	-3%	-8%
O=C1c2cccc3cc([N+](=O)[O-])cc(c23)C(=O)N1CCN1CCCC1	-17%	i	-98*	?	15%
COc1ccc2nc(NC(=O)Nc3ccccc3)sc2c1	-21%	?	-60*	-10%	1%
CCCC1C(=O)Nc2ccccc2N1C(=O)c1cccc(C)c1 (centres undefined)	-10%	i	-18	-11%	0%
CN1\C(=C/C=C/C=C/C=[N+](C)C)C(C)(C)c2ccccc21	25µM*	18µM*	-21	/	?
NC(CSCc1ccccc1Cl)C(=O)O (centres undefined)	-23%	i	12	/	-2%
CCCNC(=O)c1c(NC(=O)c2ccccc2F)sc2c1CCCCC2	?	i	/	5%	/
COc1ccc(Nc2c3ccccc3nc3ccccc23)cc1	3%	i	-98*	?	-2%
CC[C@H](CC[C@@H](C)[C@H]1CC[C@H]2[C@@H]3CC=C4C[C@@H](O)CC[C@]4(C)[C@@H]3CC[C@]12C)C(C)C	/	/	/	-9%	/
CC(=O)Nc1ccc(S(=O)(=O)Nc2cccc3cccnc23)cc1	-17%	/	54	-18%	1%
COc1ccc(/C=C2\CCC(C3CCCC3)C2=O)c(OC)c1 (centres undefined)	-17%	i	58	27%	1%
O=C(CSC1=Nc2ccccc2C2=NC(Cc3ccccc3)C(=O)N12)Nc1ccccc1C(F)(F)F (centres undefined)	-12%	?	/	1%	/
COc1ccc(C=CC(=O)c2cc(O)ccc2O)cc1	-25%	i	?	30%	/
COC1(OC)N=C(N)C2(C#N)C(c3ccc(F)cc3)C12C#N (centres undefined)	-15%	i	9	1%	-1%
O=C(c1ccccc1)C1OC1C(=O)c1ccccc1 (centres undefined)	-27%	?	-96*	9%	/
Cc1cccc(NC(=O)c2sc(Cl)nc2C)c1C	-16%	?	4	-7%	1%
CCc1cc2c(cc1N1CCC(N3CCOCC3)CC1)C(C)(C)c1[nH]c3cc(C#N)ccc3c1C2=O	/	/	/	-25%	/
CC1(C)CC(N2CCCC2)=CC(=[N+]2CCCCC2)C1	-20%	i	-5	?	-2%
Cc1nn(-c2ccccc2)c(Cl)c1C(=O)N1CCN(c2ncnc3c2cnn3-c2ccccc2)CC1	-16%	/	-74*	18µM*	-1%
Oc1ccc(CNc2ccccc2F)c2cccnc12	-17%	11µM*!	106	18µM*!	2%

Source: PubChem BioAssay
